# The supplement of paper PMC4466140
# Key:
# Assay in all cases: SPOT peptide array binding signal intensity (averaged, normalized) (arbitrary units (background-subtracted, floor 0; scale differs between SH3 domains)); higher = stronger binding of the SH3 domain to the peptide
# [1] = target: AgAbp1
# Procedure, shortened: (§1)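 GST-fused SH3 domains from four yeast species were expressed in E. coli BL21(DE3), purified on glutathione Sepharose and incubated at 10 μg/ml overnight at 4°C in TBS-based blocking buffer on cellulose membranes carrying synthetic 15-mer peptides, with cysteines replaced by serines. Bound protein was detected with anti-GST antibody, an HRP anti-mouse secondary and luminol, then imaged and quantified with Genespotter. Binding signal is the normalized, background-subtracted spot intensity averaged over replicates, in arbitrary units that differ between domains.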
# [2] = target: AgBbc1
# Procedure, shortened: as §1
# [3] = target: AgBem1-D1
# Procedure, shortened: as §1
# [4] = target: AgBzz1-D1
# Procedure, shortened: as §1
# [5] = target: AgBzz1-D2
# Procedure, shortened: as §1
# [6] = target: AgCyk3
# Procedure, shortened: as §1
# [7] = target: AgFus1
# Procedure, shortened: as §1
# [8] = target: AgHof1
# Procedure, shortened: as §1
# [9] = target: AgHse1
# Procedure, shortened: as §1
# [10] = target: AgLsb1
# Procedure, shortened: as §1
# [11] = target: AgLsb4
# Procedure, shortened: as §1
# [12] = target: AgMyo5
# Procedure, shortened: as §1
# [13] = target: AgNbp2
# Procedure, shortened: as §1
# [14] = target: AgRvs167
# Procedure, shortened: as §1
# [15] = target: AgSho1
# Procedure, shortened: as §1
# [16] = target: AgSla1-D1-D2
# Procedure, shortened: as §1
# [17] = target: AgSla1-D3
# Procedure, shortened: as §1
# [18] = target: CaAbp1-D1
# Procedure, shortened: as §1
# [19] = target: CaAbp1-D2
# Procedure, shortened: as §1
# [20] = target: CaBbc1
# Procedure, shortened: as §1
# [21] = target: CaBem1-D1
# Procedure, shortened: as §1
# [22] = target: CaBzz1-D1
# Procedure, shortened: as §1
# [23] = target: CaBzz1-D2
# Procedure, shortened: as §1
# [24] = target: CaCyk3
# Procedure, shortened: as §1
# [25] = target: CaFus1
# Procedure, shortened: as §1
# [26] = target: CaHof1
# Procedure, shortened: as §1
# [27] = target: CaHse1
# Procedure, shortened: as §1
# [28] = target: CaLsb1
# Procedure, shortened: as §1
# [29] = target: CaLsb4
# Procedure, shortened: as §1
# [30] = target: CaMyo5
# Procedure, shortened: as §1
# [31] = target: CaNbp2
# Procedure, shortened: as §1
# [32] = target: CaRvs167
# Procedure, shortened: as §1
# [33] = target: CaRvs167-3
# Procedure, shortened: as §1
# [34] = target: CaSho1
# Procedure, shortened: as §1
# [35] = target: CaSla1-D1-D2
# Procedure, shortened: as §1
# [36] = target: CaSla1-D3
# Procedure, shortened: as §1
# [37] = target: ScAbp1
# Procedure, shortened: as §1
# [38] = target: ScBbc1
# Procedure, shortened: as §1
# [39] = target: ScBem1-D1
# Procedure, shortened: as §1
# [40] = target: ScBzz1-D1
# Procedure, shortened: as §1
# [41] = target: ScBzz1-D2
# Procedure, shortened: as §1
# [42] = target: ScCyk3
# Procedure, shortened: as §1
# [43] = target: ScFus1
# Procedure, shortened: as §1
# [44] = target: ScHof1
# Procedure, shortened: as §1
# [45] = target: ScHse1
# Procedure, shortened: as §1
# [46] = target: ScLsb1
# Procedure, shortened: as §1
# [47] = target: ScLsb2
# Procedure, shortened: as §1
# [48] = target: ScLsb3
# Procedure, shortened: as §1
# [49] = target: ScLsb4
# Procedure, shortened: as §1
# [50] = target: ScMyo3
# Procedure, shortened: as §1
# [51] = target: ScMyo5
# Procedure, shortened: as §1
# [52] = target: ScNbp2
# Procedure, shortened: as §1
# [53] = target: ScPex13
# Procedure, shortened: as §1
# [54] = target: ScRvs167
# Procedure, shortened: as §1
# [55] = target: ScSho1
# Procedure, shortened: as §1
# [56] = target: ScSla1-D1-D2
# Procedure, shortened: as §1
# [57] = target: ScSla1-D3
# Procedure, shortened: as §1
# [58] = target: SpAbp1-D1
# Procedure, shortened: as §1
# [59] = target: SpBbc1
# Procedure, shortened: as §1
# [60] = target: SpBzz1-D1
# Procedure, shortened: as §1
# [61] = target: SpBzz1-D2
# Procedure, shortened: as §1
# [62] = target: SpCyk3
# Procedure, shortened: as §1
# [63] = target: SpHof1
# Procedure, shortened: as §1
# [64] = target: SpHof1-2
# Procedure, shortened: as §1
# [65] = target: SpHof1-3
# Procedure, shortened: as §1
# [66] = target: SpHse1
# Procedure, shortened: as §1
# [67] = target: SpLsb1
# Procedure, shortened: as §1
# [68] = target: SpLsb4
# Procedure, shortened: as §1
# [69] = target: SpMyo1
# Procedure, shortened: as §1
# [70] = target: SpNbp2
# Procedure, shortened: as §1
# [71] = target: SpPex13
# Procedure, shortened: as §1
# [72] = target: SpRvs167
# Procedure, shortened: as §1
# [73] = target: SpSla1-D1-D2
# Procedure, shortened: as §1
# [74] = target: SpSla1-D3
# Procedure, shortened: as §1
binder,measurement,setting,value
QHQQRQPKRPKRYSL,SPOT peptide array binding signal intensity,[1],147
same,SPOT peptide array binding signal intensity,[2],293
same,SPOT peptide array binding signal intensity,[3],112
same,SPOT peptide array binding signal intensity,[4],55.5
same,SPOT peptide array binding signal intensity,[5],19
same,SPOT peptide array binding signal intensity,[6],11
same,SPOT peptide array binding signal intensity,[7],98.5
same,SPOT peptide array binding signal intensity,[8],34.5
same,SPOT peptide array binding signal intensity,[9],353
same,SPOT peptide array binding signal intensity,[10],15
same,SPOT peptide array binding signal intensity,[11],151
same,SPOT peptide array binding signal intensity,[12],1.5
same,SPOT peptide array binding signal intensity,[13],654
same,SPOT peptide array binding signal intensity,[14],6
same,SPOT peptide array binding signal intensity,[15],12
same,SPOT peptide array binding signal intensity,[16],288
same,SPOT peptide array binding signal intensity,[17],3.5
same,SPOT peptide array binding signal intensity,[18],1050
same,SPOT peptide array binding signal intensity,[19],639
same,SPOT peptide array binding signal intensity,[20],792
same,SPOT peptide array binding signal intensity,[21],20
same,SPOT peptide array binding signal intensity,[22],59
same,SPOT peptide array binding signal intensity,[23],94
same,SPOT peptide array binding signal intensity,[24],211
same,SPOT peptide array binding signal intensity,[25],126
same,SPOT peptide array binding signal intensity,[26],2
same,SPOT peptide array binding signal intensity,[27],175
same,SPOT peptide array binding signal intensity,[28],2.5
same,SPOT peptide array binding signal intensity,[29],1810
same,SPOT peptide array binding signal intensity,[30],12
same,SPOT peptide array binding signal intensity,[31],492
same,SPOT peptide array binding signal intensity,[32],18.5
same,SPOT peptide array binding signal intensity,[33],38.2
same,SPOT peptide array binding signal intensity,[34],56.5
same,SPOT peptide array binding signal intensity,[35],558
same,SPOT peptide array binding signal intensity,[36],26.2
same,SPOT peptide array binding signal intensity,[37],43
same,SPOT peptide array binding signal intensity,[38],251
same,SPOT peptide array binding signal intensity,[39],14
same,SPOT peptide array binding signal intensity,[40],9
same,SPOT peptide array binding signal intensity,[41],12
same,SPOT peptide array binding signal intensity,[42],216
same,SPOT peptide array binding signal intensity,[43],54.5
same,SPOT peptide array binding signal intensity,[44],≤ 0
same,SPOT peptide array binding signal intensity,[45],409
same,SPOT peptide array binding signal intensity,[46],25.8
same,SPOT peptide array binding signal intensity,[47],45
same,SPOT peptide array binding signal intensity,[48],1410
same,SPOT peptide array binding signal intensity,[49],140
same,SPOT peptide array binding signal intensity,[50],4.25
same,SPOT peptide array binding signal intensity,[51],7.75
same,SPOT peptide array binding signal intensity,[52],620
same,SPOT peptide array binding signal intensity,[53],88.8
same,SPOT peptide array binding signal intensity,[54],129
same,SPOT peptide array binding signal intensity,[55],196
same,SPOT peptide array binding signal intensity,[56],372
same,SPOT peptide array binding signal intensity,[57],22.2
same,SPOT peptide array binding signal intensity,[58],426
same,SPOT peptide array binding signal intensity,[59],31
same,SPOT peptide array binding signal intensity,[60],250
same,SPOT peptide array binding signal intensity,[61],1.5
same,SPOT peptide array binding signal intensity,[62],10.5
same,SPOT peptide array binding signal intensity,[63],81
same,SPOT peptide array binding signal intensity,[64],18.8
same,SPOT peptide array binding signal intensity,[65],169
same,SPOT peptide array binding signal intensity,[66],75.2
same,SPOT peptide array binding signal intensity,[67],73.8
same,SPOT peptide array binding signal intensity,[68],2350
same,SPOT peptide array binding signal intensity,[69],7.75
same,SPOT peptide array binding signal intensity,[70],267
same,SPOT peptide array binding signal intensity,[71],12
same,SPOT peptide array binding signal intensity,[72],26.8
same,SPOT peptide array binding signal intensity,[73],≤ 0
same,SPOT peptide array binding signal intensity,[74],6
